Inconclusive results are not listed. Active and inactive are the calls of the source. Unless noted, calls come from the whole dose curve; as a rule, active = well fitted cell-killing curve with a large enough effect; inconclusive = small, poorly fitted or top-dose-only effect; inactive = flat fitted curve, though single readings scatter.
Key:
[1] = Cell Viability - LYMP2-025 (AID 976); note: potency is the fitted concentration of half-maximal effect
Procedure, shortened: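 CellTiter-Glo luminescence (cellular ATP) after 24 h compound exposure at 37 C; LYMP2-025 human lymphoblastoid cells, 2500/well, complete medium. Tetraoctylammonium bromide positive control. AC50 by Hill equation fit of qHTS concentration-response.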

[2] = Cell Viability - LYMP2-002 (AID 977);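 note: series mostly up to about 92 µM; plate controls were DMSO only for no effect and 92 µM tetraoctylammonium bromide for full effect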
Procedure, shortened: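 In this qHTS viability screen, 2500 human lymphoblastoid cells per well receive compound for 24 hr at 37 C, and luciferase-based ATP luminescence gives the viability signal. Tetraoctylammonium bromide serves as positive control.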

[3] = Cell Viability - LYMP2-006 (AID 978);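 note: series mostly up to about 92 µM; cells exposed to compound for 24 hours; % is set by controls: 0 for no effect and ±100 for the full control effect; nearly all actives have a fitted effect of over 60% in size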
Procedure, shortened: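 Human lymphoblastoid cells (LYMP2-006), 2500/well in complete medium, were treated with compound for 24 hr at 37 C. Cellular ATP was read by CellTiter-Glo luminescence after 30 min, and AC50 values came from Hill-equation fits of concentration-response data.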

[4] = Cell Viability - LYMP2-007 (AID 979);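 note: cells exposed to compound for 24 h before reading; 0% = DMSO only and the negative end = 92 µM tetraoctylammonium bromide; nearly all actives have a fitted effect of over 60% in size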
Procedure, shortened: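 qHTS cytotoxicity: 2500 cells/well, 5 hr 37 C settle, compound 24 hr 37 C, CellTiter-Glo 30 min RT, luminescence. Decrease in ATP = toxicity. AC50 by standard Hill equation; tetraoctylammonium bromide positive control.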

[5] = Cell Viability - LYMP2-008 (AID 980); note: % is set by controls: 0 for no effect and ±100 for the full control effect; nearly all actives have a fitted effect of over 60% in size
Procedure, shortened: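 Luminescent ATP read-out (CellTiter-Glo, 30 min RT) after 24 hr compound exposure at 37 C of human lymphoblastoid cells in complete medium. Decrease in ATP taken as cytotoxicity; AC50 derived by standard Hill fit of qHTS concentration-response data.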

[6] = Cell Viability - LYMP2-010 (AID 981);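 note: cells exposed to compound for 24 hours at 37 °C; % is set by controls: 0 for no effect and ±100 for the full control effect; nearly all actives have a fitted effect of over 55% in size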
Procedure, shortened: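 qHTS cytotoxicity, 1536-well: 2500 cells/well, 5 hr settle, 24 hr compound at 37 C, CellTiter-Glo 30 min RT, luminescence read. Decrease in ATP = toxicity; AC50 via standard Hill equation. Positive control tetraoctylammonium bromide.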

[7] = Cell Viability - LYMP2-012 (AID 982);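 note: cellular ATP by luciferase luminescence where a drop means cytotoxicity; cells exposed to compound for one day before reading; 0% = DMSO only and full loss = 92 µM tetraoctylammonium bromide; nearly all actives have a fitted effect of over 55% in size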
[8] = Cell Viability - LYMP2-014 (AID 983);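 note: series mostly up to about 92 µM; plate controls were DMSO only for no effect and 92 µM tetraoctylammonium bromide for full effect; nearly all actives have a fitted effect of over 50% in size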
Procedure, shortened: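 2500 cells/well, 5 hr 37 C; cpd 24 hr 37 C, complete medium; CellTiter-Glo 30 min RT, luminescence; ATP loss = toxicity; AC50 via Hill eqn; tetraoctylammonium bromide positive control.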

[9] = Cell Viability - LYMP2-016 (AID 984);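 note: cells exposed to compound for 24 hours at 37 °C; % is set by controls: 0 for no effect and ±100 for the full control effect; nearly all actives have a fitted effect of over 55% in size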
Procedure, shortened: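 Human lymphoblastoid LYMP2-016 cells, 2500 per well, treated with compounds for 24 h at 37 C. Viability read as intracellular ATP by CellTiter-Glo luminescence after 30 min at room temperature; AC50 from Hill fits of concentration-response.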

[10] = Cell Viability - LYMP2-018 (AID 985);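 note: plate controls were DMSO only for no effect and tetraoctylammonium bromide at 92 µM for full effect; nearly all actives have a fitted effect of over 50% in size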
Procedure, shortened: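 2500 cells/well; 5 hr 37 C; cmpd 24 hr 37 C, complete medium; CellTiter-Glo 30 min RT; luminescence. Tetraoctylammonium bromide positive control. AC50 via Hill fit.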

[11] = Cell Viability - LYMP2-020 (AID 986);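 note: series mostly up to about 92 µM; plate controls were DMSO only for no effect and tetraoctylammonium bromide at 92 µM for full effect; nearly all actives have a fitted effect of over 55% in size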
Procedure, shortened: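 qHTS, 2500 cells/well; 5 hr then 24 hr compound exposure, 37 C; CellTiter-Glo luminescence after 30 min RT; ATP decrease taken as cytotoxicity; AC50 via Hill equation; tetraoctylammonium bromide positive control.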

[12] = Cell Viability - LYMP2-022 (AID 987)
Procedure, shortened: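 Luminescent ATP read-out (CellTiter-Glo, 30 min, RT) after 24 hr, 37 C compound exposure of 2500 human lymphoblastoid cells/well in complete medium. Cytotoxicity taken as concentration-dependent ATP loss; AC50 from standard Hill equation.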

[13] = Cell Viability - LYMP2-024 (AID 988);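 note: plate controls were DMSO only for no effect and 92 µM tetraoctylammonium bromide for full effect; nearly all actives have a fitted effect of over 60% in size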
Procedure, shortened: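 ATP-based luminescence (CellTiter-Glo, 30 min RT) after 24 h compound exposure at 37 C of 2500 lymphoblastoid cells/well; decrease in ATP taken as cytotoxicity. qHTS concentration-response fitted to standard Hill equation for AC50.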

[14] = Cell Viability - LYMP2-026 (AID 989); note: % is set by controls: 0 for no effect and ±100 for the full control effect; nearly all actives have a fitted effect of over 50% in size
Procedure, shortened: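 qHTS cytotoxicity: 2500 cells/well, 5 hr 37 C, compound 24 hr 37 C, CellTiter-Glo 30 min RT, luminescence. Tetraoctylammonium bromide positive control. AC50 via standard Hill fit.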

[15] = Cell Viability - LYMP1-002 - Assay at 24 hr (AID 993); note: % is set by controls: 0 for no effect and ±100 for the full control effect
Procedure, shortened: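 CellTiter-Glo luminescence (intracellular ATP) after 24 h compound exposure, 37 C, in LYMP1-002 human lymphoblastoid cells; decreased ATP taken as cytotoxicity. AC50 from standard Hill fit of concentration-response curves.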

[16] = qHTS Assay for Identification of Small Molecule Inducers of Hypoxia Response (AID 2120; active = well fitted curve in the direction sought with a large enough effect in the signal ratio, with a control signal flat, not every such curve was filed as active; the % refers to the signal ratio; note: 0% is about no effect)
Procedure, shortened: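 Read-out: CCF4 FRET emission ratio 460nm/530nm (excitation 405nm), converted to %Activity, with AC50 fitted across a compound titration. ME-180 cells carried an HRE-driven beta-lactamase reporter; compound exposure 17 h, 37 degrees C.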

[17] = target: Estrogen receptor (Homo sapiens) (UniProt P03372); experiment: qHTS assay for small molecule antagonists of estrogen receptor alpha signaling (AID 588513; active = well fitted curve in the direction sought with a large enough effect in the signal ratio, with a control signal flat, not every such curve was filed as active; the % refers to the signal ratio; note: % is set by controls: 0 for no effect and ±100 for the full control effect)
Procedure, shortened: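 ER-alpha-UAS-bla GripTite HEK 293 cells in 2% charcoal/dextran-treated FBS medium; compounds titrated (1:2, duplicate), then stimulated with 0.5 nM 17-beta-estradiol for 18 h at 37C. CCF4 beta-lactamase fluorescence; Hill-fit IC50 and efficacy.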

[18] = target: Estrogen receptor (Homo sapiens) (UniProt P03372); experiment: qHTS assay for small molecule agonists of estrogen receptor alpha signaling (AID 588514; calls by dose curve; note: nearly all actives have a fitted effect of over 70% in size; note: potency is the fitted concentration of half-maximal effect;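 for activation: 0% = vehicle only and 100% = reference agonist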)
Procedure, shortened: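 Read-out: CCF4 fluorescence from a beta-lactamase reporter in ER-alpha-UAS-bla HEK 293 cells after 18 hrs of compound exposure at 37 C. Normalized to 20 nM 17-beta-estradiol (100%) and DMSO (0%).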

[19] = Cell Viability - LYMP1-002 - Assay at 40 hr (AID 994)
Procedure, shortened: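 qHTS cytotoxicity; 2500 cells/well, 5 hr 37 C settle, compound 40 hr 37 C. CellTiter-Glo, 30 min RT, luminescence (ATP). Concentration-response, Hill fit → AC50. Pos. ctrl tetraoctylammonium bromide.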

[20] = target: Androgen receptor (Homo sapiens) (UniProt P10275); experiment: qHTS assay for small molecule agonists of androgen receptor signaling (AID 588515; active = well fitted curve in the direction sought with a large enough effect in the signal ratio, with a control signal flat; the % refers to the signal ratio; note: % is set by controls: 0 for no effect and ±100 for the full control effect); conditions: AR-UAS-bla HEK293, beta-lactamase ratio, agonist 16 h; active compounds read high
Procedure, shortened: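 Stimulation of an AR-responsive β-lactamase reporter in GripTite HEK293 cells was measured after 16 h compound exposure at 37 °C, via CCF4 fluorescence after 2 h RT. EC50 from Hill fits, normalized to R1881 at 30 nM.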

Sequence of Estrogen receptor (Homo sapiens) (P03372 whole entry, looked up): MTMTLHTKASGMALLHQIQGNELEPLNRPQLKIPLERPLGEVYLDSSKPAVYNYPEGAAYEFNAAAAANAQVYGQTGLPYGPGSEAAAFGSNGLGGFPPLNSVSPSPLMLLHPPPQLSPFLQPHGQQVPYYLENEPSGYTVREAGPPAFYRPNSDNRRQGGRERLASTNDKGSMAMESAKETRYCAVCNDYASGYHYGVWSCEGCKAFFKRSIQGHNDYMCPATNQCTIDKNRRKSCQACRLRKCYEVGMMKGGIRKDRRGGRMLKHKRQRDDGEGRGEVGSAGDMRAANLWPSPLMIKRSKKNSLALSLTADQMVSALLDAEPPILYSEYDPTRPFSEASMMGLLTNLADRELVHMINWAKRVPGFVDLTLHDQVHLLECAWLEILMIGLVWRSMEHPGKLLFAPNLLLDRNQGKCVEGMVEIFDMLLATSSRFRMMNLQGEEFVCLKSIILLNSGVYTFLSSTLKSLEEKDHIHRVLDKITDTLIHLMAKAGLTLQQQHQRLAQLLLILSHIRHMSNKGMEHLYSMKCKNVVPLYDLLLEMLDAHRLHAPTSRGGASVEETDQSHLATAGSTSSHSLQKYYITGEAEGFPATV
Sequence of Androgen receptor (Homo sapiens) (P10275 whole entry, looked up): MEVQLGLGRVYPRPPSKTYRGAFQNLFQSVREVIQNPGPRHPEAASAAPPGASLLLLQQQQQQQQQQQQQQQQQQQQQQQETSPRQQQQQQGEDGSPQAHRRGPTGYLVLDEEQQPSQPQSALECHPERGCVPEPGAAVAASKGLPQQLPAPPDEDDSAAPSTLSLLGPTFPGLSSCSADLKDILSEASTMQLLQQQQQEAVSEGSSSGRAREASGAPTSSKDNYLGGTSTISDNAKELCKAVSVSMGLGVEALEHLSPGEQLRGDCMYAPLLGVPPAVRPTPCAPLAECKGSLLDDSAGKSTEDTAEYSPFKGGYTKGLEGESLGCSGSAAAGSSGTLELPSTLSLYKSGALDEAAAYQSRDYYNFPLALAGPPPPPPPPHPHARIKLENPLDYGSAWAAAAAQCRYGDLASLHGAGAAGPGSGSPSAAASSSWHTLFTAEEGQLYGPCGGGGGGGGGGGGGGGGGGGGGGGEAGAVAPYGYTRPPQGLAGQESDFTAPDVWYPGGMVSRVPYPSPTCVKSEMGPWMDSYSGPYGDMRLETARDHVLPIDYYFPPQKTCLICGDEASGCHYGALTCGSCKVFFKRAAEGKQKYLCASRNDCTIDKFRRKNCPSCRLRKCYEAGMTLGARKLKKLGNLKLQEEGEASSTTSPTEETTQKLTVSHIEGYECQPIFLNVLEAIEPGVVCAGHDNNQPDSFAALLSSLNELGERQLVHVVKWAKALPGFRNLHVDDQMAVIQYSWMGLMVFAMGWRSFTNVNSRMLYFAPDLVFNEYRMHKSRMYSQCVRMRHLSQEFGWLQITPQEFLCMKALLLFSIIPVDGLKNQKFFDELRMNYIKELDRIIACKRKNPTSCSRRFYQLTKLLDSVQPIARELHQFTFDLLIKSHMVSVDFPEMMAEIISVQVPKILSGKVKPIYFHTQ

CC=O
inactive: Potency [1] | Potency [2] | Potency [3] | Potency [4] | Potency [5] | Potency [6] | Potency [7] | Potency [8] | Potency [9] | Potency [10] | Potency [11] | Potency [12] | Potency [13] | outcome [14] | Potency [15] | outcome [16] | outcome [17] | Potency [18]

C=C(C)C(=O)OCCCCCCCCCC
inactive: Potency [1] | Potency [2] | Potency [3] | Potency [4] | Potency [5] | Potency [6] | Potency [7] | Potency [8] | Potency [9] | Potency [10] | Potency [11] | Potency [12] | Potency [13] | outcome [14] | Potency [15] | Potency [19] | outcome [16] | outcome [17] | Potency [18]

COc1cccc2sc(N)nc12
inactive: Potency [1] | Potency [2] | Potency [3] | Potency [4] | Potency [5] | Potency [6] | Potency [7] | Potency [8] | Potency [9] | Potency [10] | Potency [11] | Potency [12] | Potency [13] | outcome [14] | Potency [15] | outcome [16] | outcome [17] | Potency [18]

C=CCCCCCC
inactive: Potency [1] | Potency [2] | Potency [3] | Potency [4] | Potency [5] | Potency [6] | Potency [7] | Potency [8] | Potency [9] | Potency [10] | Potency [11] | Potency [12] | Potency [13] | outcome [14] | Potency [15] | outcome [16] | outcome [17]
active: Potency [18] 12.6 µM

CCOc1ccc(NC(C)=O)cc1N
inactive: Potency [1] | Potency [2] | Potency [3] | Potency [4] | Potency [5] | Potency [6] | Potency [7] | Potency [8] | Potency [9] | Potency [10] | Potency [11] | Potency [12] | outcome [14] | Potency [15] | Potency [19] | outcome [16] | outcome [17] | Potency [18] | activation [20] 0.896%

CC(=O)Nc1ccc(N)cc1
inactive: Potency [1] | Potency [2] | Potency [3] | Potency [4] | Potency [5] | Potency [6] | Potency [7] | Potency [8] | Potency [9] | Potency [10] | Potency [12] | Potency [13] | outcome [14] | Potency [19] | outcome [16] | outcome [17] | Potency [18] | activation [20] -10.4%

C=C(C)C(=O)OCC(C)C
inactive: Potency [1] | Potency [2] | Potency [3] | Potency [4] | Potency [5] | Potency [6] | Potency [7] | Potency [8] | Potency [9] | Potency [10] | Potency [11] | Potency [12] | Potency [13] | outcome [14] | Potency [15] | outcome [16] | outcome [17] | Potency [18]

O=c1[nH][nH]c(=O)c2cc([N+](=O)[O-])ccc12
inactive: Potency [1] | Potency [2] | Potency [3] | Potency [4] | Potency [5] | Potency [6] | Potency [7] | Potency [8] | Potency [9] | Potency [10] | Potency [11] | Potency [12] | Potency [13] | outcome [14] | Potency [15] | outcome [16] | outcome [17] | Potency [18]

C1COC1
inactive: Potency [1] | Potency [2] | Potency [3] | Potency [4] | Potency [5] | Potency [6] | Potency [7] | Potency [8] | Potency [9] | Potency [10] | Potency [11] | Potency [12] | Potency [13] | outcome [14] | Potency [15] | Potency [19] | outcome [16] | outcome [17] | Potency [18] | activation [20] -10.3%

CC(C)(O)CCC(C)(C)O
inactive: Potency [2] | Potency [3] | Potency [4] | Potency [5] | Potency [6] | Potency [7] | Potency [8] | Potency [9] | Potency [10] | Potency [11] | Potency [12] | Potency [13] | outcome [14] | Potency [15] | Potency [19] | outcome [16] | outcome [17] | Potency [18] | activation [20] -1.56%

c1ccc2c(c1)Oc1ccccc1S2
active: Potency [1] 0.001 µM
inactive: Potency [2] | Potency [3] | Potency [4] | Potency [5] | Potency [6] | Potency [7] | Potency [8] | Potency [9] | Potency [10] | Potency [11] | Potency [12] | Potency [13] | outcome [14] | Potency [15] | outcome [16] | outcome [17] | Potency [18]

OCCO
inactive: Potency [1] | Potency [2] | Potency [3] | Potency [4] | Potency [5] | Potency [6] | Potency [7] | Potency [8] | Potency [9] | Potency [10] | Potency [12] | outcome [14] | Potency [15] | Potency [19] | outcome [16] | outcome [17] | Potency [18] | activation [20] -10.8%

Cc1cc(C)cc(N)c1
inactive: Potency [1] | Potency [2] | Potency [3] | Potency [4] | Potency [5] | Potency [6] | Potency [7] | Potency [8] | Potency [9] | Potency [10] | Potency [11] | Potency [12] | Potency [13] | outcome [14] | Potency [15] | Potency [19] | outcome [16] | outcome [17] | Potency [18] | activation [20] 2.27%

BrC(Br)C(Br)Br
inactive: Potency [1] | Potency [2] | Potency [3] | Potency [4] | Potency [5] | Potency [6] | Potency [7] | Potency [8] | Potency [9] | Potency [10] | Potency [11] | Potency [12] | Potency [13] | outcome [14] | Potency [15] | Potency [19] | outcome [16] | outcome [17] | Potency [18] | activation [20] 2.87%

c1ccsc1
inactive: Potency [1] | Potency [2] | Potency [3] | Potency [5] | Potency [6] | Potency [7] | Potency [8] | Potency [9] | Potency [10] | Potency [11] | Potency [12] | Potency [13] | outcome [14] | Potency [15] | Potency [19] | outcome [16] | outcome [17] | Potency [18] | activation [20] -6.67%

C1CCC2OC2C1 (centres undefined)
inactive: Potency [1] | Potency [2] | Potency [3] | Potency [4] | Potency [5] | Potency [6] | Potency [7] | Potency [8] | Potency [10] | Potency [11] | Potency [12] | Potency [13] | outcome [14] | Potency [15] | Potency [19] | outcome [16] | outcome [17] | Potency [18] | activation [20] -3.32%

— PubChem BioAssay (NCATS)
